# KCNQ2 pot: potentiators of rat KCNQ2 potassium channel. Potassium voltage-gated channel subfamily KQT member 2 (Rattus norvegicus), O88943. CHO-K1 KCNQ2, FluxOR thallium flux fluorescence; active compounds read high. B-score at 10 µM. 0.54% of 310,000 active;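 active means fluorescence ratio B-score at least 3 SD of library B-scores, with initial fluorescence B-score within 3 of them, cut at about 5.3 in these data; same plate scores as AID 2156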;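 further: B-score of peak minus minimum over baseline fluorescence ratio after K+ and Tl+ stimulus; positive B-score means potentiation of KCNQ2 with more thallium influx and brighter signal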
# Target sequence (O88943 whole entry, looked up): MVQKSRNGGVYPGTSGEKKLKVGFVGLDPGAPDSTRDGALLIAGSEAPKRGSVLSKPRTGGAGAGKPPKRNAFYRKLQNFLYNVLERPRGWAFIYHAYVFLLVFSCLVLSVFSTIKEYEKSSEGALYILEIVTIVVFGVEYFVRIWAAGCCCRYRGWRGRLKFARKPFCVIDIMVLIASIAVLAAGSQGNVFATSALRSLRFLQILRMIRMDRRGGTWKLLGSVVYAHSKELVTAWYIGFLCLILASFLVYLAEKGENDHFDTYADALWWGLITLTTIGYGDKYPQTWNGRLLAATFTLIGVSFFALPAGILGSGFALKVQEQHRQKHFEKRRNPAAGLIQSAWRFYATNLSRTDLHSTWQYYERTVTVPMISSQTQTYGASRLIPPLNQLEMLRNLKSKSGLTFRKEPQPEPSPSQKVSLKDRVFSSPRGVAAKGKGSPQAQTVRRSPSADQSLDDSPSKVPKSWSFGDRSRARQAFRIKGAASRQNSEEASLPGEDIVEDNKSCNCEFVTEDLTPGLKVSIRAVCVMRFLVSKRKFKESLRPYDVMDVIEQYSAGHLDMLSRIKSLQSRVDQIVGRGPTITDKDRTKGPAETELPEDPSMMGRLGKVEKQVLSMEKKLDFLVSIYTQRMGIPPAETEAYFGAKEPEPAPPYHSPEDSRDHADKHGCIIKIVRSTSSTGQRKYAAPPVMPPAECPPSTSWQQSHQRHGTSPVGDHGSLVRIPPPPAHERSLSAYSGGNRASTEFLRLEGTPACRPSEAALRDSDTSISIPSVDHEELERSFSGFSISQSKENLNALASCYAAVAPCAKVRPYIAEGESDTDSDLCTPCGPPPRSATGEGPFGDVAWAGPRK
# KCNQ2 inh: rat KCNQ2 potassium channel inhibitors, primary screen, cell-based, CHO-K1, FluxOR thallium flux, B-score; AID 2156, 2009; Potassium voltage-gated channel subfamily KQT member 2 (Rattus norvegicus), O88943; 20 min; active compounds read low; B-score at 10 µM; 1.1% of 310,000 active;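 active means fluorescence ratio B-score at most minus 3 library SDs, with starting brightness B-score within 2 library SDs, cut at about -5.5 in these data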
# Active calls of the source: *; i = inactive; nt = not tested or not shown. Compounds with a hit are over-represented: about 1.6% of the library has one in this group of screens.
SMILES,KCNQ2 pot,KCNQ2 inh
COc1cccc(CC(=O)Nc2ccccc2C(=O)N2CCOCC2)c1,0.29,i
O=C(O)c1ccc(N=Nc2c(O)ccc3ncccc23)cc1,0.4,i
O=C(N/N=C/c1ccccn1)c1cc(-c2ccc(Cl)cc2)nc2ccccc12,9.6*,i
Cc1ccc(NC(=O)NC2=N/C(=C(/C#N)C(=O)N3CCCC3)c3ccccc32)cc1,-7,-7*
COc1ccc(-c2nc(CS(=O)(=O)CC(=O)NCc3ccccc3Br)c(C)o2)cc1,-7.8,-7.8*
COc1ccccc1NC(=O)C(C)OC(=O)C1CC(=O)N(c2ccc3c(c2)OCCO3)C1 (stereo not given),nt,i
CCCCC(C(=O)NC1CCCC1)N(Cc1ccco1)C(=O)Cn1nnc(-c2ccc(F)cc2)n1 (stereo not given),-7.2,-7.2*
COc1ccc(C(=O)NCCN2CCCC2)cc1[N+](=O)[O-],0.76,i
Cc1ccc(Cl)c(OCCCN(C)Cc2ccccc2)c1,nt,i
CC(C)C[C@@H](CO)N1CCN(Cc2cccnc2)CCC1=O,1.7,i
O=C(NC1CCN(C(=O)Nc2ccccc2Cl)CC1)c1cccc(F)c1,0.53,i
CCN(CC(=O)Nc1c(F)cccc1F)C(=O)CNC(=O)c1ccc(Br)o1,nt,i
CSc1ccc(S(=O)(=O)N2CCC(C(=O)NCCN3CCOCC3)CC2)cc1,nt,i
COc1ccc(-c2cc3c(=O)n(CC(=O)N4CCN(C)CC4)ncn3n2)cc1,1.9,i
O=C(Nc1ccc(Cl)c(Cl)c1)Nc1ccc(Br)cc1F,nt,i
CCOC(=O)CC1(NC(=O)C2CCC(=O)N(CCc3ccccc3)C2)CCCCC1 (stereo not given),-6.3,-6.3*
O=c1cc(N2CCCCC2)c(-c2ccccc2)nn1Cc1ccccc1Cl,nt,i
OC1(c2ccc(Br)cc2)CN(c2ccccc2)C2=[N+]1CCS2 (stereo not given),-6,-6*
Cc1ccc(NC(=S)NCc2ccc(S(N)(=O)=O)cc2)c(C)c1,0.24,i
COc1cccc(-c2nn(-c3ccccc3)cc2C(=O)n2nnc3ccccc32)c1,-6.4,-6.4*
O=C(NC1CCCC1)c1ccc2c(c1)N(Cc1ccc(F)cc1)CCS2,-6.4,-6.4*
O=c1c(-c2ccccc2)c(-c2ccccc2)oc2cc(O)cc(O)c12,-5.8,-5.8*
CN1C2=C(C(=O)CC(C)(C)C2)C(c2cccs2)C2=C1CC(C)(C)CC2=O,nt,i
Oc1ccc2ccccc2c1CN1CCN(C/C=C/c2ccccc2)CC1,1.8,i
CCN(CC)C(=O)c1ccc(S(=O)(=O)c2ccccc2)cc1,0.17,i
SMILES,KCNQ2 pot,KCNQ2 inh
c1ccc2c(c1)ccc1ncccc12,0.05,i
Cc1ccc(C)c(N=Nc2ccc(O)c3ncccc23)c1,2.4,i
CC(C)Oc1ccc(CN2CCC(n3nccc3NC(=O)C3CC3)CC2)cc1,0.45,i
CC(C)=CCC(C)(C)/C=N/NC(N)=O,1,i
CC(=O)Nc1ccc(NCN2C(=O)C3C4CCC(C4)C3C2=O)cc1 (stereo not given),1.2,i
O=C(NCCOC12CC3CC(CC(C3)C1)C2)c1cccc(Br)c1,-7.2,-7.2*
CCCCC(c1nnnn1C(C)C)N1CCN(C(=O)c2ccco2)CC1 (stereo not given),nt,i
Cc1sc2ncn(CC(=O)N3CCC(C(N)=O)CC3)c(=O)c2c1S(=O)(=O)N1CCOCC1,nt,i
N#Cc1c(/N=C/c2cccs2)sc2c1CCCCC2,-6.1,-6.1*
CN(Cc1ccccc1)C(=O)CSc1nc2ccccc2c(=O)n1Cc1ccco1,nt,i
CCOC(=O)c1cc(CC)sc1NC(=O)Cc1ccccc1,-5.7,-5.7*
Cc1ccc(-n2cc(C(=O)c3cc(Cl)ccc3O)cc(C#N)c2=O)cc1,nt,i
O=c1nc(N2CCCC2)nc(N2CCCC2)[nH]1,nt,i
COc1ccc(/C(C#N)=C/c2c(-c3ccc(Cl)cc3)nc3c(C)cccn23)cc1,nt,i
Cc1ccc(S(=O)(=O)NCC(=O)N(c2ccccc2)C(C(=O)NCc2ccccc2)c2ccco2)cc1 (stereo not given),-6.9,-6.9*
O=C1CC(=O)N(CCNc2ncc(C(F)(F)F)cc2Cl)C(=O)N1,1.7,i
Cc1nn2c(SCC(=O)c3cccs3)cc(C(C)(C)C)nc2c1-c1ccccc1,20*,i
CCOc1ccccc1OCC(=O)NCc1ccco1,nt,i
COc1cc(CN(C)CC2CCCN(CCc3ccc(F)cc3)C2)c(Cl)cc1O (stereo not given),0.49,i
COc1ccc(-c2cnc(SCC(=O)Nc3nc(C(C)(C)C)cs3)n2Cc2ccco2)cc1,-8.3,-8.3*
